Like-named read-outs stand apart in the source and are kept apart here.
Key:
Settings in all cases: n = 1
ACVR2B = test system: ACVR2B
ACVRL1 = test system: ACVRL1
ADCK3 = test system: T1, ADCK3
T1 construct: gene CABC1

ADCK4 = test system: ADCK4
AKT1 = test system: AKT1
AKT2 = test system: AKT2
AKT3 = test system: AKT3
ALK = test system: ALK
AMPK-alpha1 = test system: T2, AMPK-alpha1
T2 construct: gene PRKAA1

AMPK-alpha2 = test system: T3, AMPK-alpha2
T3 construct: gene PRKAA2

ANKK1 = test system: ANKK1
ARK5 = test system: T4, ARK5
T4 construct: gene NUAK1

ASK1 = test system: T5, ASK1
T5 construct: gene MAP3K5

ASK2 = test system: T6, ASK2
T6 construct: gene MAP3K6

AURKA = test system: AURKA
AURKB = test system: AURKB
AURKC = test system: AURKC
AXL = test system: AXL
BIKE = test system: T7, BIKE
T7 construct: gene BMP2K

BLK = test system: BLK
[1] = concentration: 1 μM, replicates: in singlicate
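Also: KINOMEscan kinase panel screen.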

## Cn1ccc2ncnc(Oc3ccc(NC(=O)Nc4ccccc4)cc3)c21
ACVR2B; [1]
  %Inh: 0%
ACVRL1; [1]
  %Inh: 0%
ADCK3; [1]
  %Inh: 12%
ADCK4; [1]
  %Inh: 5%
AKT1; [1]
  %Inh: 13%
AKT2; [1]
  %Inh: 0%
AKT3; [1]
  %Inh: 0%
ALK; [1]
  %Inh: 0%
AMPK-alpha1; [1]
  %Inh: 0%
AMPK-alpha2; [1]
  %Inh: 2%
ANKK1; [1]
  %Inh: 0%
ARK5; [1]
  %Inh: 4%
ASK1; [1]
  %Inh: 16%
ASK2; [1]
  %Inh: 0%
AURKA; [1]
  %Inh: 15%
AURKB; [1]
  %Inh: 93.7%
AURKC; [1]
  %Inh: 84%
AXL; [1]
  %Inh: 0%
BIKE; [1]
  %Inh: 0%
BLK; [1]
  %Inh: 2%

## Cc1ccc(NC(=O)Nc2cccc(C(F)(F)F)c2)cc1 [GSK955403]
ACVR2B; 1 µM
  %Inh: 0%
ACVRL1; 1 µM
  %Inh: 0%
ADCK3; 1 µM
  %Inh: 5%
ADCK4; 1 µM
  %Inh: 0%
AKT1; 1 µM
  %Inh: 12%
AKT2; 1 µM
  %Inh: 3%
AKT3; 1 µM
  %Inh: 0%
ALK; 1 µM
  %Inh: 0%
AMPK-alpha1; 1 µM
  %Inh: 0%
AMPK-alpha2; 1 µM
  %Inh: 0%
ANKK1; 1 µM
  %Inh: 0%
ARK5; 1 µM
  %Inh: 0%
ASK1; 1 µM
  %Inh: 20%
ASK2; 1 µM
  %Inh: 0%
AURKA; 1 µM
  %Inh: 0%
AURKB; 1 µM
  %Inh: 0%
AURKC; 1 µM
  %Inh: 19%
AXL; 1 µM
  %Inh: 0%
BIKE; 1 µM
  %Inh: 4%
BLK; 1 µM
  %Inh: 0%

## O=C1NC(=O)C(N2CCc3ccccc32)=C1c1ccccc1Cl [SB-373598]
ACVR2B; [1]
  %Inh: 33%
ACVRL1; [1]
  %Inh: 13%
ADCK3; [1]
  %Inh: 17%
ADCK4; [1]
  %Inh: 16%
AKT1; [1]
  %Inh: 0%
AKT2; [1]
  %Inh: 19%
AKT3; [1]
  %Inh: 25%
ALK; [1]
  %Inh: 4%
AMPK-alpha1; [1]
  %Inh: 17%
AMPK-alpha2; [1]
  %Inh: 22%
ANKK1; [1]
  %Inh: 18%
ARK5; [1]
  %Inh: 10%
ASK1; [1]
  %Inh: 7%
ASK2; [1]
  %Inh: 13%
AURKA; [1]
  %Inh: 0%
AURKB; [1]
  %Inh: 10%
AURKC; [1]
  %Inh: 3%
AXL; [1]
  %Inh: 0%
BIKE; [1]
  %Inh: 18%
BLK; [1]
  %Inh: 7%

## Fc1cccc(COc2nnc(-c3ccc4c(c3)CCO4)o2)c1
ACVR2B; [1]
  %Inh: 100%
ACVRL1; [1]
  %Inh: 0%
ADCK3; [1]
  %Inh: 0%
ADCK4; [1]
  %Inh: 0%
AKT1; [1]
  %Inh: 0%
AKT2; [1]
  %Inh: 20%
AKT3; [1]
  %Inh: 11%
ALK; [1]
  %Inh: 7%
AMPK-alpha1; [1]
  %Inh: 6%
AMPK-alpha2; [1]
  %Inh: 0%
ANKK1; [1]
  %Inh: 0%
ARK5; [1]
  %Inh: 5%
ASK1; [1]
  %Inh: 0%
ASK2; [1]
  %Inh: 23%
AURKA; [1]
  %Inh: 15%
AURKB; [1]
  %Inh: 37%
AURKC; [1]
  %Inh: 0%
AXL; [1]
  %Inh: 0%
BIKE; [1]
  %Inh: 0%
BLK; [1]
  %Inh: 0%

## COc1cc(Nc2nccc(N3CCC(NC(=O)Nc4cc(C)ccc4C)C3)n2)cc(OC)c1OC (stereo not shown) [GSK1379762]
ACVR2B; [1]
  %Inh: 0%
ACVRL1; [1]
  %Inh: 0%
ADCK3; [1]
  %Inh: 30%
ADCK4; [1]
  %Inh: 49%
AKT1; [1]
  %Inh: 0%
AKT2; [1]
  %Inh: 0%
AKT3; [1]
  %Inh: 0%
ALK; [1]
  %Inh: 45%
AMPK-alpha1; [1]
  %Inh: 0%
AMPK-alpha2; [1]
  %Inh: 22%
ANKK1; [1]
  %Inh: 13%
ARK5; [1]
  %Inh: 50%
ASK1; [1]
  %Inh: 1%
ASK2; [1]
  %Inh: 7%
AURKA; [1]
  %Inh: 92.7%
AURKB; [1]
  %Inh: 94.4%
AURKC; [1]
  %Inh: 81%
AXL; [1]
  %Inh: 0%
BIKE; [1]
  %Inh: 60%
BLK; [1]
  %Inh: 10%

— paper PMC5540273 (PLoS ONE, 2017)
